Test results taken from PubChem BioAssay.
The source made the active and inactive calls.

Experiments:
[1] = binders of probe aFSTL3 on microarray, primary screen, stem cell growth factor project, biochemical, small-molecule microarray, fluorescence 635/667 (AID 1064); details: higher = more signal;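 note: measures binding of the biotinylated anti-FSTL3 antibody to printed compounds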
[2] = binders from COS7 lysate, DM2A8 probe, primary screen, torsin A project, cell lysate, small-molecule microarray, fluorescence 635/667 (AID 1065); details: higher = more signal, COS7 lysate expressing mutant human TOR1A
[3] = binders of probe aFGF2 on microarray, primary screen, stem cell growth factor project, biochemical, small-molecule microarray, fluorescence 635/667 (AID 1067); details: higher = more signal;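 note: measures binding of biotinylated aFGF2 protein to printed compounds on slides; z-score merges feature fluorescence and signal-to-noise across triplicate slides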
[4] = binders of probe aFGF10 on microarray, primary screen, stem cell growth factor project, biochemical, small-molecule microarray, fluorescence 635/667 (AID 1071); details: higher = more signal;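 note: score merges 667 nm spot intensity and signal to noise from triplicate slides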
[5] = molecular target: Neurogenic locus notch homolog protein 2 (Homo sapiens) (UniProt Q04721); experiment: Notch2 binders on small-molecule microarrays, primary screen, biochemical, small-molecule microarray, 635 nm fluorescence, stem cell growth factors (AID 1073); details: Notch2 binding, higher = more signal
[6] = molecular target: Pro-neuregulin-1, membrane-bound isoform (Homo sapiens) (UniProt Q02297); experiment: NRG1 binders on small-molecule microarrays, primary screen, psychiatric disease protein project, biochemical, small-molecule microarray, fluorescence 635/667 (AID 1075); details: NRG1 binding, 635 nm fluorescence, higher = more signal;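 note: score combines 667 nm spot fluorescence with signal to noise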
[7] = test system: Neuregulin-1 EGF-like domain; experiment: binders of neuregulin-1 EGF-like domain, primary screen, biochemical, small-molecule microarray, 635 nm fluorescence (AID 1081); details: small-molecule microarray binding, higher = more signal;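 note: binding of the protein to compounds printed on small-molecule microarray slides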
[8] = FRG1 promoter luciferase signal modulators, primary screen, FRG1 inhibition for FSHD, cell-based, C2C12 myotubes, firefly/Renilla luciferase, luminescence (AID 1084); details: higher = more signal, called active from +8 up or from −8 down
[9] = binders of probe aFST on microarray, primary screen, stem cell growth factor project, biochemical, small-molecule microarray, fluorescence 635/667 (AID 1086); details: higher = more signal;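 note: score merges 667 nm fluorescence with signal-to-noise of each printed compound spot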
[10] = binders of probe aHhip on microarray, primary screen, stem cell growth factor project, biochemical, small-molecule microarray, fluorescence 635/667 (AID 1087); details: higher = more signal;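 note: score merges spot fluorescence at 667nm with spot signal to noise ratio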

Chain of Pro-neuregulin-1, membrane-bound isoform (Homo sapiens) (Q02297 whole entry, looked up, the tested form may be a part, canonical isoform): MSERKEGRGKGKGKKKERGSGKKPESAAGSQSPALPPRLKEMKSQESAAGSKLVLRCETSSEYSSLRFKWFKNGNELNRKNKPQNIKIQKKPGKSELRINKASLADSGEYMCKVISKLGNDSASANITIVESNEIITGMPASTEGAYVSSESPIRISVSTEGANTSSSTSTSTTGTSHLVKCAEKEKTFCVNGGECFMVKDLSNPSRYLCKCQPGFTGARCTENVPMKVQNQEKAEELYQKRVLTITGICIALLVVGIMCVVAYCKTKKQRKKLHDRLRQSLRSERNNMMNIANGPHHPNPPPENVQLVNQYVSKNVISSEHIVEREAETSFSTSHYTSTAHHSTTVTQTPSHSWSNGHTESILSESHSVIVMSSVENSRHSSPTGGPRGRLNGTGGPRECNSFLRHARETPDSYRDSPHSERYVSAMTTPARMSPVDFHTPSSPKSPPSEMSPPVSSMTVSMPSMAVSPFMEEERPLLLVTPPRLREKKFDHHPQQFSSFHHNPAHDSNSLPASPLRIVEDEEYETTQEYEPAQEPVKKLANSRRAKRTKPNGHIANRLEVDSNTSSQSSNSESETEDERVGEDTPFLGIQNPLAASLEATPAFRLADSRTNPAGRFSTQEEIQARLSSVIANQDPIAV
Chain of Neurogenic locus notch homolog protein 2 (Homo sapiens) (Q04721 whole entry, looked up, canonical isoform): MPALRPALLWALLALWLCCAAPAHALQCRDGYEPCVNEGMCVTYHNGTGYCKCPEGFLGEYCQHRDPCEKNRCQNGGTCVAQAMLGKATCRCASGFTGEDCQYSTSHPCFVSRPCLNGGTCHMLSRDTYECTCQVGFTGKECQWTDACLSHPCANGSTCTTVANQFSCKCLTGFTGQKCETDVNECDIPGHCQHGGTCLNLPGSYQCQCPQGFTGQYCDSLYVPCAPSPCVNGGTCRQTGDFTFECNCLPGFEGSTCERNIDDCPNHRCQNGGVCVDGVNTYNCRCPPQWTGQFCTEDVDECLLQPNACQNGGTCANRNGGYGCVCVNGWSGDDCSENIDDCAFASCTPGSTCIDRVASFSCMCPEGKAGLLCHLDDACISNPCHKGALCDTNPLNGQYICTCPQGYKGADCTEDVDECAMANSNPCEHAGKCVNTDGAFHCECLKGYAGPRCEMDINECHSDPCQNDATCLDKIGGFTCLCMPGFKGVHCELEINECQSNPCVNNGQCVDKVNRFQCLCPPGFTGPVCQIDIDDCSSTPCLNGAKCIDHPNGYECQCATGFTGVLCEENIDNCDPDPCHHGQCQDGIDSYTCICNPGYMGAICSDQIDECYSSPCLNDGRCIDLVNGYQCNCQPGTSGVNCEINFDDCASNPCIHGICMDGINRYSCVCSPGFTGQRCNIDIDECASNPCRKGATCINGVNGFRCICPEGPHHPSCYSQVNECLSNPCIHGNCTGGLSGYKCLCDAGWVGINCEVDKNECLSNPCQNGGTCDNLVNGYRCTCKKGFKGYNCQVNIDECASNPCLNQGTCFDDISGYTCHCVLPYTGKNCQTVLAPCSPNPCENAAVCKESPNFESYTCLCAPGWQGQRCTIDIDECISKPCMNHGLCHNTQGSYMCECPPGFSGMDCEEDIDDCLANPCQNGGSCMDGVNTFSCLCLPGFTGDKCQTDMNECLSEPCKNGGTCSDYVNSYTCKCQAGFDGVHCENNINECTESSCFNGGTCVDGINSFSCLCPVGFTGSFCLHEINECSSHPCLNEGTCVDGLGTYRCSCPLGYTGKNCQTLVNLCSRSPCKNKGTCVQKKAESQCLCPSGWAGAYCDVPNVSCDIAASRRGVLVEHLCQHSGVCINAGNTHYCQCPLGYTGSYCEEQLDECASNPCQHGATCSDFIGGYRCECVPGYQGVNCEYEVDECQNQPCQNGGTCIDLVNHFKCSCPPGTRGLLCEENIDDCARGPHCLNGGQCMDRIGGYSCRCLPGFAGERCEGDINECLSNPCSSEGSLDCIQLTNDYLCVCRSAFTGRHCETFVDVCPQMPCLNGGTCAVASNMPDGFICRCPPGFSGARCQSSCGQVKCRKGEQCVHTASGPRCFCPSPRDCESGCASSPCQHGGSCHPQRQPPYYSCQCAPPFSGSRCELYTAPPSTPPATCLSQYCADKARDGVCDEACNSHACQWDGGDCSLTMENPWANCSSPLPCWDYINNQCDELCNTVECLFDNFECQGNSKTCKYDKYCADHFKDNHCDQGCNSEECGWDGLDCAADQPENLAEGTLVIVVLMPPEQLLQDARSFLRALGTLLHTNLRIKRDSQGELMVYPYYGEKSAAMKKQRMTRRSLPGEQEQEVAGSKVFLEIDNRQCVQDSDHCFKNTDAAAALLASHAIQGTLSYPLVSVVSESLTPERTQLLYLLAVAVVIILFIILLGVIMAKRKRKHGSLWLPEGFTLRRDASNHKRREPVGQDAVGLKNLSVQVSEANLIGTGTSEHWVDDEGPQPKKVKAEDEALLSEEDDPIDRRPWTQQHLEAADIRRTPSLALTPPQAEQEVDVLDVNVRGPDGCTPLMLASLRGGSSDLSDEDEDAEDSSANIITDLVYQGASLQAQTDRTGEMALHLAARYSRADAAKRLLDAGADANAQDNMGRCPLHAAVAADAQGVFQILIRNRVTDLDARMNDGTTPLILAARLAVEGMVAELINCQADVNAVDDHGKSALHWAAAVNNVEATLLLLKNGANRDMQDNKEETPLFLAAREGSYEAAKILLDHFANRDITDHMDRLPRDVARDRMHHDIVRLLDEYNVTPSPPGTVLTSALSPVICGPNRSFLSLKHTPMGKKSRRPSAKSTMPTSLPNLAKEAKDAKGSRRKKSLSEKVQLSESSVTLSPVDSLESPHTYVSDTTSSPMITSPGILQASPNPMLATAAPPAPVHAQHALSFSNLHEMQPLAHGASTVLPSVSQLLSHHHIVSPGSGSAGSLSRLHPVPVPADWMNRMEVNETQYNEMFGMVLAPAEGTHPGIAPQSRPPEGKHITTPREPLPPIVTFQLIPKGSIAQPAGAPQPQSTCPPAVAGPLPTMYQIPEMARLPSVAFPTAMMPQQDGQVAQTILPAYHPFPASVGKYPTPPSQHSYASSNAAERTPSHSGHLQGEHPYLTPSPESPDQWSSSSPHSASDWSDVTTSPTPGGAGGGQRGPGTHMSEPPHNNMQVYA

| SMILES | composite z-score [1] | composite z-score [2] | composite z-score [3] | composite z-score [4] | composite z-score [5] | composite z-score [6] | composite z-score [7] | z-score [8] | composite z-score [9] | composite z-score [10] |
| --- | --- | --- | --- | --- | --- | --- | --- | --- | --- | --- |
| CC(C)NC(=O)[C@@H]1c2ccccc2C(=O)N(C2CCCCC2)[C@H]1c1ccc(CO)cc1 | 0.0605 | 0.562 | 0.0703 | 0.74 | 0.851 | 1.15 | 1 | 0.492 (inactive) | 0.333 | -0.216 |
| COc1ccc(C(=O)Nc2cccc(CN3C(=O)[C@@]4(O[C@@H](CC(=O)N5Cc6ccccc6C[C@H]5CO)[C@H]([Si](C)(C)c5ccc(OC)cc5)[C@H]4C)c4ccccc43)c2)cc1 | 0.0279 | 1.09 | -0.0924 | 0.505 | 0.493 | 0.598 | 1.25 | -2.95 (inactive) | 0.349 | -0.0994 |
| CO[C@H]1O[C@H](CO)[C@@H](OC(=O)Nc2ccc(C(F)(F)F)cc2)[C@H](OC(=O)Nc2ccccc2)[C@@H]1OC(=O)Nc1ccccc1 | -0.181 | -0.0087 | 0.113 | 0.392 | 1.29 | 0.781 | 0.879 | 5.33 (inactive) | 0.234 | -0.188 |
| Cc1c(NC(=O)/C(C#N)=C/C=C/c2ccccc2)c(=O)n(-c2ccccc2)n1C | -0.438 | -0.0022 | -0.0035 | 0.286 | 0.654 | 0.757 | 0.825 | 4.07 (inactive) | 0.003 | 0.237 |
| COc1ccccc1CN1C(=O)c2ccccc2[C@](Cc2ccccc2I)(C(=O)NCc2ccccc2)[C@@H]1c1ccc(CO)cc1 | 0.317 | 1.33 | -0.0614 | 0.197 | 0.106 | 0.923 | 0.535 | -1.13 (inactive) | 0.182 | 0.154 |
| O=C1OCC=C[C@H]2OC34C=CCN(CCN5CCOCC5)C(=O)[C@H]3N(CCCCCCO)C(=O)[C@@H]4[C@@H]12 (stereo not given in full) | -0.142 | 0.108 | -0.0785 | 0.0266 | -0.157 | 2.07 | 1.27 | 1.69 (inactive) | 0.334 | -0.364 |
| COc1ccc([Si](C)(C)[C@@H]2[C@@H](CC(=O)N3Cc4ccccc4C[C@H]3CO)O[C@]3(C(=O)N(Cc4cccc(N5C(=O)COc6ccccc65)c4)c4ccccc43)[C@H]2C)cc1 | -0.562 | 0.608 | -0.1 | 0.41 | 0.244 | 1.57 | 0.725 | -2.29 (inactive) | 0.0559 | -0.451 |
| [N-]=[N+]=NCc1ccccc1[C@@H]1OC(c2ccc(OCCCO)cc2)=N[C@]1(Cc1ccccc1N=[N+]=[N-])C(N)=O | 0.209 | -0.523 | -0.156 | 0.385 | 1.66 | 2.08 | 1.27 | 0.722 (inactive) | 1.25 | -0.0994 |
| COc1ccccc1CN1C(=O)c2ccccc2[C@](Cc2ccccc2I)(C(=O)NC2CC2)[C@@H]1c1ccc(CO)cc1 | -0.532 | 0.46 | 0.0673 | 0.531 | 1.32 | 0.949 | 1.42 | -2.86 (inactive) | 0.653 | 0.136 |
| O=C1[C@H]2C=C(Br)[C@H](C[C@@H]2OCCOCCO)[C@@]12CO2 | 0.0321 | -0.0798 | -0.103 | 0.373 | 0.473 | -0.151 | 0.437 | -0.0763 (inactive) | 0.0751 | -0.0994 |
| [N-]=[N+]=NCc1ccccc1[C@@H]1OC(c2ccc(OCCCO)cc2)=N[C@]1(Cc1ccccc1)C(=O)O | 0.221 | 0.163 | 0.0909 | 1.04 | 0.526 | 1.57 | 1.25 | 2.29 (inactive) | 0.461 | -0.0581 |
| Cc1cc(C)c(C(O)C2C=CC3C(=O)NC(=O)C3N2Nc2ccccn2)c(C)c1 (stereo not given) | 0.36 | 0.135 | -0.0878 | 0.0012 | 0.486 | 1.65 | 0.986 | 1.03 (inactive) | 0.578 | 0.0373 |
| COC(=O)[C@@]1(Cc2ccccc2)[C@H]2c3cc(C(=O)N(C)C)n(Cc4ccccc4)c3C[C@H]2CN1C(=O)c1ccccc1 | 0.0252 | -0.705 | 0.274 | 0.747 | 1.67 | 0.614 | 1.26 | 0.273 (inactive) | 0.856 | 0.896 |
| C=C(COC)C(=O)CC[C@H](OC(=O)c1cccnc1)c1ccccc1OCCO | -0.0665 | 0.903 | -0.0004 | 0.675 | 0.928 | 0.599 | 1.24 | 0.445 (inactive) | 0.437 | -0.236 |
| CN1C(=O)C2C=CC(C(O)C3=C[C@H]4C[C@@H](C3)C4(C)C)N(Nc3ccc([N+](=O)[O-])cc3[N+](=O)[O-])C2C1=O (stereo not given in full) | 0.574 | 0.156 | 0.15 | 0.733 | 1.66 | 1.51 | 1.33 | 0.0285 (inactive) | 0.642 | 0.0826 |
| O=C(NCC(F)(F)F)[C@@H]1c2ccccc2C(=O)N(Cc2ccccc2)[C@H]1c1ccc(CO)cc1 | 1.16 | 0.299 | -0.0637 | -0.358 | -0.514 | 0.0291 | 0.432 | -1.3 (inactive) | -0.419 | -0.0078 |
| O=C1c2ccccc2[C@@]2(Cc3ccccc3N(Cc3ccccc3)C2=O)[C@H](c2ccc(CO)cc2)N1Cc1ccccc1C(F)(F)F | 0.178 | -1.44 | -0.083 | -0.236 | -0.233 | 0.363 | 0.114 | -0.366 (inactive) | -0.0954 | -0.125 |
| COC(=O)c1c(CC[C@@H](CO)NC(=O)Nc2ncn[nH]2)oc(C(=O)Cc2ccccc2)c1C(=O)OC | -0.468 | -0.0764 | -0.214 | 0.511 | 1.21 | 0.163 | 0.778 | 0.004 (inactive) | 0.524 | 0.0722 |
| O=C1O[C@@H](c2ccccc2)[C@@H](c2ccccc2)N2[C@@H](c3ccc(O)cc3)[C@]3(C(=O)Nc4ccccc43)[C@@H](C(=O)N3CCCCCCC3)[C@H]12 | 3.65 | 1.15 | 0.937 | 0.525 | 0.519 | 2.22 | 1.35 | -4.16 (inactive) | 2.99 | 1.07 |
| CCOC(=O)C[C@H]1[C@H](OC(=O)c2ccccc2-c2ccccc2)[C@@H](NC(=O)c2ccc(-c3ccccc3)cc2)c2cc(OCCCO)ccc2N1C(=O)c1ccccc1 | -0.491 | 0.167 | -0.0428 | 0.69 | 0.56 | 0.106 | 0.787 | -0.172 (inactive) | 0.342 | 0.177 |
| C=CC[C@]1(C(=O)O)N=C(c2ccc(OCCCO)cc2)O[C@H]1c1ccccc1CN=[N+]=[N-] | 0.736 | -0.43 | -0.144 | -0.638 | -0.129 | 0.743 | 0.467 | 2.22 (inactive) | 0.182 | -0.275 |
| O=C(NCC(O)CO)[C@]1(CCS(=O)(=O)c2ccccc2)N=C(c2ccc(OCCCO)cc2)O[C@@H]1c1ccccc1 (stereo not given in full) | 0.871 | 1.87 | -0.0064 | -0.299 | 0.158 | 2.3 | 1.3 | 0.47 (inactive) | 1.08 | -0.288 |
| [N-]=[N+]=NCc1ccccc1C[C@@]1(C(=O)NCc2ccccc2)N=C(c2ccc(OCCCO)cc2)O[C@@H]1c1ccccc1CN=[N+]=[N-] | 0.705 | 0.425 | 0.107 | 0.809 | 0.933 | 0.926 | 1.05 | -1.95 (inactive) | 0.803 | 0.553 |
| [N-]=[N+]=Nc1ccccc1[C@@H]1OC(c2ccc(OCCCO)cc2)=N[C@]1(CCS(=O)(=O)c1ccccc1)C(=O)N1CCCCC1 | 1.78 | 1.25 | 0.206 | 0.77 | 1.6 | 1.37 | 1.29 | -1.72 (inactive) | 1.18 | -0.249 |
| C=C(CCCC)C(=O)CC[C@@H](OC(=O)c1ccccc1-c1ccccc1C(=O)O)c1ccc(CO)o1 | -0.241 | -0.141 | -0.0291 | 0.45 | 0.629 | 0.504 | 0.989 | -0.161 (inactive) | 0.137 | 0.192 |
